Results on 13 compounds are retold here after PubChem BioAssay (NCATS).

Results filed as inconclusive are left out. Calls of active or inactive are those of the source. The call rests on the fitted dose curve; in most records, active means well fitted inhibition curve with a large enough effect in the main read-out, with a control signal flat (not every such curve was filed as active); inconclusive means small, poorly fitted or top-dose-only effect, or effect the other way, or a change in a side signal; inactive means no such curve, though single readings can be large or run the other way.
Potency means the concentration at half of the fitted maximal effect.

This test in a line: Nrf2 qHTS screen for inhibitors: Validation (AID 493153).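 On activity change, negative = inhibition: A549 cells with ARE-driven firefly luciferase reporter reporting Nrf2 activity; % of control where 0% means no effect.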 As to conditions: A549 ARE-Fluc reporter, 18-24 h; Potency: luciferase luminescence; viability change: measured here: cytotoxicity max response; luciferase luminescence, at 46.1 µM (top of the series); activity change, negative = inhibition: at the top concentration. From the text: NIH Molecular Libraries Probe Production Network [MLPCN] NIH Chemical Genomics Center [NCGC] MLPCN Grant: R03-MH092170-01 Assay Provider: Shyam Biswal, Johns Hopkins University Assay Overview: Nrf2 is a transcription factor that maintains cellular redox homoestasis and protects cells from xenobiotics. Nrf2 binds to the antioxidant response element (ARE) to induce gene expression of a broad spectrum of genes that encode for antioxidants. […] Finding a small molecule that act as an inhibitor of Nrf2 function would represent a novel therapeutic target that could lead to improvement in survival of patients undergoing chemo- and/or radio- therapy. 1. Shibata, T., et al., Genetic Alteration of Keap1 Confers Constitutive Nrf2 Activation and Resistance to Chemotherapy in Gallbladder Cancer. Gastroenterology, 2008. 2. Sjoblom, T., et al., The consensus coding sequences of human breast and colorectal cancers. Science, 2006. 314(5797): p. 268-74.
Assay Protocol Summary: A concentration-response assay was performed with A549 ARE_Fluc cells which are suspended in 5% FBS OPTI-MEM. Five uL were dispensed into 1536-well white TC-treated plate using the Kalypsys dispenser to achieve a density of 5000 cells/well in all columns except column 1. The plate is incubated at 37deg C at 5% CO2 for 2 hours before 23 nL of compounds are added with the Kalypsys pin tool equipped with a 1,536-pin array containing 10-nL slotted pins (FP1S10, 0.457-mm diameter, 50.8 mm long; V&P Scientific). The control compounds Budesonide and Staurosporine are both added at a concentration of 2mM and Budesonide is also added as a 1:10 titration, starting at 200uM, to achieve dose-response. After an 18-24 hour incubation at 37deg C at 5% CO2, 5ul of medium is added to column 1. Afterwards 1ul of 5x of CellTiter-Fluor (Promega) is added to every well. The plate is then incubated at 37deg C at 5% CO2 for 30 minutes before they are read on the ViewLux (Perkin Elmer) for a fluorescent read Ex=405(10)/Em=525(10) for a 3 second exposure, 2x binning, and high gain. Then 3 uL of 3x BugLite is dispensed into all wells and the plate is incubated at ambient room temperature for 15 minutes. Afterwards another ViewLux read is performed using the clear filter to get a luminescent read with the settings of 40 second exposure, 2x binning, and high gain. Cytotoxicity is assessed through the first fluorescent read and then biochemical activity against Nrf2 is measured in the luminescent read.
With `Clc1ccc2c(c1)N=C(N1CCNCC1)c1ccccc1N2`, the “activity change, negative = inhibition” value was -4.82% (inactive) and the viability change worked out at 1.81%.
With `O=[N+]([O-])c1ccc(-c2nc(-c3ccc(F)cc3)c(-c3ccncc3)[nH]2)cc1`, the Potency was 16.4 µM (active) and the viability change was -1.66%.
On to `C[N+](C)(C)CCO`, for which the viability change is -3.89% and the “activity change, negative = inhibition” value is 0% (inactive).
For `COc1ccccc1N1CCN(CCN2C(=O)CC3(CCCC3)CC2=O)CC1` the same measures were 9.42% and 5.81% (inactive).
As for `CCN(CC)CCNC(=O)c1ccc(NS(C)(=O)=O)cc1`, the “activity change, negative = inhibition” value was 0% (inactive) and the viability change was determined as 5.75%.
For `COC(=O)C1=CO[C@@H](O)[C@@H]2C(CO)=CC[C@H]12` the same measures were -13% (inactive) and -6.84%.
With `CC(C)N(CCC(=O)c1ccc2ccccc2c1)Cc1ccccc1`, the “activity change, negative = inhibition” value was 1.23% (inactive) and the viability change is -0.356%.
For `O=C1NC(c2cccc([N+](=O)[O-])c2)=CCN1c1ccccc1O` the same measures were -12.3% (inactive) and -1.13%.
For `Cn1cnc2c(NCc3ccccc3)nc(NCCO)nc21`, in that order: -10.5% (inactive) and 8.36%.
For `Cc1nn(-c2ccccc2)c(C)c1/C=N/N1CCN(Cc2ccccc2)CC1`, in that order: -7.52% (inactive) and -3.49%.
As for `NC(N)=NCCCCN=C(N)N`, the “activity change, negative = inhibition” value is 7% (inactive) and the viability change worked out at 2.98%.
For `Brc1ccc([C@H]2CN3CCSC3=N2)cc1`, in that order: 7.13% (inactive) and -0.405%.
For `O=C1NC(=O)/C(=C/c2ccc3c(c2)OC(F)(F)O3)S1`, in that order: -15.5% (inactive) and -9.96%.
